For ten compounds, Potency, max response and outcome results are on record in PubChem BioAssay (NCATS).

SMILES strings stand for the structures. Inconclusive results are not listed. Unmarked numbers belong to inactive results. Calls of active or inactive are those of the source. Calls follow the shape of the dose curve; as a rule, active = well fitted inhibition curve with a large enough effect; inconclusive = small, poorly fitted or top-dose-only effect; inactive = flat fitted curve, though single readings scatter.

For one experiment, the system named is HB3. In words: qHTS profiling for inhibitors of Plasmodium falciparum proliferation (AID 504749). Particulars: P. falciparum in erythrocytes, SYBR Green DNA, 72 h; series mostly up to 28.7 µM. The method, boiled down: (§1)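 Infected RBCs, 0.3% parasitemia/2.5% Hct final; cpd 72 h, 37 C, 5% CO2; lysis buffer with saponin/triton/SYBR Green I, o/n RT dark; FI 485/535; norm. to artemisinin (0.29 uM) and DMSO.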
A general note: In qHTS, concentration-response curves come from the screen itself.

The next experiment concerns ICS. The description is as above. Particulars: P. falciparum in erythrocytes, SYBR Green DNA, 72 h; series mostly up to 28.7 µM. The method, boiled down:
as §1

The next experiment deals with JCK. Described as above. Particulars: P. falciparum in erythrocytes, SYBR Green DNA, 72 h; series mostly up to 28.7 µM. An outline of the steps:
as §1

A further experiment relates to N140. The experiment is described as above. Particulars: P. falciparum in erythrocytes, SYBR Green DNA, 72 h; series mostly up to 28.7 µM. The method, boiled down: as §1
The test system of another experiment is P93_24. The experiment is described as above. Particulars: P. falciparum in erythrocytes, SYBR Green DNA, 72 h; series mostly up to 28.7 µM. The method, boiled down:
as §1

In the next experiment the test system is P94_40. Described as above. As to conditions: P. falciparum in erythrocytes, SYBR Green DNA, 72 h; series mostly up to 28.7 µM. The method, boiled down:
as §1

The next experiment relates to PAD. The description is as above. Particulars: P. falciparum in erythrocytes, SYBR Green DNA, 72 h; series mostly up to 28.7 µM. The method, boiled down: as §1
The subject of another experiment is PC15. The description is as above. As to conditions: P. falciparum in erythrocytes, SYBR Green DNA, 72 h; series mostly up to 28.7 µM. The method, boiled down: as §1
For the next experiment, the system named is PC26. Described as above. As to conditions: P. falciparum in erythrocytes, SYBR Green DNA, 72 h; series mostly up to 28.7 µM. The method, boiled down: as §1
A further experiment concerns PC49. Described as above. As to conditions: P. falciparum in erythrocytes, SYBR Green DNA, 72 h; series mostly up to 28.7 µM. The method, boiled down:
as §1

Another experiment deals with SC27B. The description is as above. As to conditions: P. falciparum in erythrocytes, SYBR Green DNA, 72 h; series mostly up to 28.7 µM. An outline of the steps: as §1
Another experiment has as its system TAB109. Described as above. As to conditions: P. falciparum in erythrocytes, SYBR Green DNA, 72 h; series mostly up to 28.7 µM. An outline of the steps:
as §1

The next experiment has as its system TAB113. The experiment is described as above. As to conditions: P. falciparum in erythrocytes, SYBR Green DNA, 72 h; series mostly up to 28.7 µM. An outline of the steps:
as §1

For a further experiment, the system named is TAB165. The description is as above. As to conditions: P. falciparum in erythrocytes, SYBR Green DNA, 72 h; series mostly up to 28.7 µM. The method, boiled down:
as §1

For another experiment, the system named is W2. The description is as above. Particulars: P. falciparum in erythrocytes, SYBR Green DNA, 72 h; series mostly up to 28.7 µM. An outline of the steps:
as §1

The test system of another experiment is HEK293. In words: Cytotoxic Profiling of Annotated Libraries Using Quantitative High-Throughput Screening (AID 1296008). As to max response: % is scaled to controls: 0 for no effect and ±100 for the full control effect. Particulars: Five cell lines viability, CellTiter-Glo ATP luminescence, 48-72 h; max response: stronger effect = lower value. The method, boiled down:
(§2)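 Cytotoxicity was measured as CellTiter-Glo ATP luminescence, read after 10 min at room temperature. Compound treatment of the cells lasted 48 or 72 hr at 37 degrees Celsius in a qHTS format.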
(ATP-based viability assays read luminescence as a measure of living cells.)

The next experiment deals with HaCat. The description is as above. Particulars: Five cell lines viability, CellTiter-Glo ATP luminescence, 48-72 h; max response: stronger effect = lower value. An outline of the steps: as §2
In a further experiment the test system is KB-3-1. Described as above. As to conditions: Five cell lines viability, CellTiter-Glo ATP luminescence, 48-72 h; max response: stronger effect = lower value. An outline of the steps:
as §2

A further experiment deals with NIH3T3. The description is as above. Particulars: Five cell lines viability, CellTiter-Glo ATP luminescence, 48-72 h; max response: stronger effect = lower value. The method, boiled down: as §2
A further experiment has as its system CRL-7250. The experiment is described as above. Particulars: Five cell lines viability, CellTiter-Glo ATP luminescence, 48-72 h; max response: stronger effect = lower value. An outline of the steps:
as §2
Also: nearly all actives have a fitted effect of over 60% in size.
Potency is read from the fitted curve at half-maximal effect.

On to `CCOc1cc(OCC)c(C(=O)CCC(=O)O)cc1OCC`, for which the Potency result in the experiment on HB3, with ICS, with JCK, with N140, in the experiment with P93_24 and in the experiment on P94_40 was “inactive” throughout. The Potency result in the experiment on PAD, in the experiment on PC15, in the experiment with PC26, in the experiment with PC49, in the experiment on SC27B and in the experiment with TAB109 was “inactive” each time. The Potency entry in the experiment with TAB113, with TAB165 and with W2 was “inactive” each time. The max response in the experiment on HEK293 is -0.0497%; in the experiment on KB-3-1, -0.0013%. Also, the outcome in the experiment with HaCat and with NIH3T3 was inactive.

Turning to `COc1ccc(C(Cl)=C(c2ccc(OC)cc2)c2ccc(OC)cc2)cc1`, the Potency in the experiment with N140 was 15.8 µM (active); with P94_40, 11.2 µM (active); in the experiment with TAB109 it was 3.55 µM (active); in the experiment on TAB165, 2.51 µM (active). Also, the Potency entry with PC15 and in the experiment on PC26 was “inactive” in each case. The result with CRL-7250 was inactive. For the same compound, the max response was -3.14% in the experiment on HaCat, 9.01% in the experiment with KB-3-1 and -2.4% in the experiment on NIH3T3.

For `CN1CCN(c2c(F)cc3c(=O)c(C(=O)O)cn4c3c2SCC4)CC1`, the Potency entry in the experiment on HB3, in the experiment on JCK, in the experiment on PC15, with PC26, with PC49 and with SC27B was “inactive” in each case. Besides, the Potency entry in the experiment with TAB113 is “inactive”. Moreover, the max response is -2.29% in the experiment with CRL-7250, -15.8% in the experiment on KB-3-1 and -3.6% in the experiment on NIH3T3. The compound was classed as inactive in the experiment with HaCat.

Regarding `CN1CCN(c2cc3c(cc2F)c(=O)c(C(=O)O)cn3-c2ccc(F)cc2)CC1`, the Potency result in the experiment on HB3, with JCK, in the experiment on PAD, with PC15, in the experiment with PC26 and with PC49 was “inactive” throughout. Further, the Potency result in the experiment with SC27B, with TAB113 and with TAB165 was “inactive” each time. In the experiment on W2, the Potency is 12 µM (active). The results for the max response with CRL-7250, in the experiment on HaCat and in the experiment on NIH3T3 were -1.2%, 2% and -2.14%, respectively.

For the compound `NC1CCN(c2nc3c(cc2F)c(=O)c(C(=O)O)cn3-c2ccc(F)cc2F)C1` (stereo unspecified), the Potency entry in the experiment on JCK, in the experiment on PAD, in the experiment on PC15, with PC26 and in the experiment with SC27B was “inactive” in each case. The Potency in the experiment with W2 was 5.36 µM (active). In addition, the result in the experiment with CRL-7250, in the experiment with HaCat and in the experiment with NIH3T3 was inactive. In the experiment with KB-3-1, the max response was 1.57%.

For the compound `CCOC(=O)[C@@](C)(N)Cc1ccc(O)c(O)c1`, the Potency in the experiment on HEK293 is 18.8 µM (active). In the experiment on HaCat, the compound was classed as inactive. For the same compound, the max response in the experiment with KB-3-1 was -9.02%.

With `CCCCC(CC)CN1CN(CC(CC)CCCC)CC(C)(N)C1` (stereo unspecified), the max response in the experiment with CRL-7250 was -21.5%; in the experiment with HaCat, -10.2%; with NIH3T3, -12.8%.

For `CN(CCCN1c2ccccc2CCc2ccccc21)CC(=O)c1ccc(Cl)cc1`, the Potency was 12.6 µM (active) with HB3; 2 µM (active) in the experiment on ICS; 7.94 µM (active) in the experiment on N140; 11.2 µM (active) in the experiment with P93_24; 8.91 µM (active) with P94_40; 12.6 µM (active) in the experiment with PAD. In addition, the Potency with PC15 is 10 µM (active); with SC27B it was 10 µM (active); with TAB109, 7.94 µM (active); in the experiment with TAB113, 10 µM (active); in the experiment on TAB165, 8.91 µM (active); in the experiment on W2 it was 3.38 µM (active). The max response is -9.87% with CRL-7250, -17.1% in the experiment on HaCat, 3.26% with KB-3-1 and 3.31% with NIH3T3.

Regarding `CCOC(=O)[C@H](CCc1ccccc1)N[C@@H](C)C(=O)N1[C@H](C(=O)O)C[C@@H]2CCC[C@@H]21`, the max response with HEK293 is 1.35%; in the experiment on KB-3-1, 3.06%; in the experiment with NIH3T3, 0.794%. In the experiment on HaCat, the compound was classed as inactive.

Regarding `CCCCCCCCCCCCCC[N+](C)(C)Cc1ccccc1`, the Potency is 8.91 µM (active) with HB3; 2.51 µM (active) with ICS; 11.2 µM (active) in the experiment on JCK; 8.91 µM (active) in the experiment on N140; 7.94 µM (active) in the experiment with P93_24; 6.31 µM (active) in the experiment with P94_40. Moreover, the Potency in the experiment on PAD is 11.2 µM (active); with PC15, 6.31 µM (active); with PC26, 5.36 µM (active); in the experiment with PC49, 7.94 µM (active); with SC27B it was 7.94 µM (active); in the experiment with TAB109 it was 7.94 µM (active). Also, the Potency in the experiment with TAB113 is 6.31 µM (active); in the experiment with TAB165, 5.62 µM (active); with W2, 4.26 µM (active); in the experiment with HEK293, 2.99 µM (active); in the experiment on HaCat, 11.9 µM (active).
